Experiments:
Settings in all cases: concentration: 1 μM, replicates: in singlicate; n = 1
YES = tested on: T1, YES
T1 construct: gene YES1

YSK1 = tested on: T2, YSK1
T2 construct: gene STK25

YSK4 = tested on: T3, YSK4
T3 construct: gene MAP3K19

ZAK = tested on: ZAK
ZAP70 = tested on: ZAP70
p38-alpha = tested on: T4, p38-alpha
T4 construct: gene MAPK14

p38-beta = tested on: T5, p38-beta
T5 construct: gene MAPK11

p38-delta = tested on: p38-delta
p38-gamma = tested on: T6, p38-gamma
T6 construct: gene MAPK12
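Note: KINOMEscan kinase panel screen.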

Structure (SMILES)	%Inh (YES) [%]	%Inh (YSK1) [%]	%Inh (YSK4) [%]	%Inh (ZAK) [%]	%Inh (ZAP70) [%]	%Inh (p38-alpha) [%]	%Inh (p38-beta) [%]	%Inh (p38-delta) [%]	%Inh (p38-gamma) [%]
COc1ccc(CNC(=O)NC2CCN(c3ccnc(Nc4cc(OC)c(OC)c(OC)c4)n3)C2)cc1 (stereo not drawn) [GSK1379748]	0	9	13	5	3	12	0	26	0
Cc1ccc(C(=O)Nc2ccc(Nc3ccnc4cc(-c5ccccn5)ccc34)cc2O)cc1.Cl [GW440146]	42	0	14	48	9	0	0	42	11
COC(=O)c1c(-c2ccccc2)c2cc(OC)ccc2c(=O)n1Cc1ccccc1	0	1	0	20	0	36	7	42	0
Cn1ccc2ncnc(Oc3ccc(NC(=O)Nc4ccccc4)cc3)c21	0	0	93.1	0	0	0	0	6	0
Cn1ccc2ncnc(Oc3cccc(C(=O)Nc4ccccc4)c3)c21	1	0	1	0	0	0	6	3	0
CC(=O)Nc1nc2cnc(Nc3cc(NC(=O)c4cccc(CCC#N)c4)ccc3C)nc2s1	3	0	19	0	0	77	17	16	32
Cl.O=C(Nc1cccc(-c2nn3ncccc3c2-c2ccnc(Nc3cccnc3)n2)c1)c1c(F)cccc1F [GSK312879]	73	0	32	28	0	3	6	24	0
Cc1c(O)cccc1Nc1ccnc2ccc(C(F)(F)F)cc12.Cl [GW466413]	20	0	11	1	0	0	0	24	0
Cc1csc(-c2nc(Nc3ccncc3)c3ccccc3n2)n1 [GW869640]	0	0	38	17	18	14	12	0	39
COc1ccc(Nc2nccc(NCCNC(=O)Nc3ccccc3F)n2)cc1 [GSK1379901]	23	0	45	37	5	20	0	38	10
COc1cc2nccc(Nc3ccc(NC(=O)c4ccc(C)cc4)c(O)c3)c2cc1OC.Cl [GW440132]	17	20	9	23	0	0	0	23	0
Cc1nnc(-c2ccc3occ(-c4ccc(S(C)=O)cc4)c3c2)[nH]1 (stereo not drawn)	0	0	44	8	0	13	0	3	9
COc1ccc(Nc2nccc(-c3cccc(NC(=O)c4cc5cc(F)ccc5[nH]4)c3)n2)cc1 [GSK1229782]	29	31	79	22	0	27	0	45	48
Cc1cc(-c2ccc3c(c2)CC[C@@H](N[C@@H](C)c2ccccc2)C3)cnc1N.Cl [GW412617]	4	0	100	1	0	0	0	25	0
Cc1ccc(NC(=O)Nc2cc(C(C)(C)C)nn2-c2ccccc2)cc1 [GSK1014915]	9	0	19	26	0	99.7	87	54	50
COc1ccc(C2=C(Nc3cccc(C(=O)O)c3)C(=O)NC2=O)cc1 [SB-390765]	11	0	0	13	0	4	6	2	29
O=C(O)COc1ncnc2cc(-c3ccc4[nH]ncc4c3)sc12	0	0	83	6	14	20	16	32	21
